# Measured values reported in PubChem BioAssay AID686971 (National Center for Advancing Translational Sciences (NCATS), 2013).
# In all, about 360,000 compounds went through this assay and about 7,500 (2.1%) were called active. Not shown: some 8% with an inconclusive outcome. This is one part of a sample in which actives are shown more often than they occur. Unmarked numbers belong to inactive results. Calls follow the shape of the dose curve; as a rule, active = well fitted cell-killing curve with a large enough effect; inconclusive = small, poorly fitted or top-dose-only effect, or effect the other way, or another doubt; inactive = no such curve, though single readings can be large or run the other way.
# Test: qHTS for induction of synthetic lethality in tumor cells producing 2HG: qHTS for the HT-1080-IDH1KD cell line
# Conditions: HT-1080 IDH1 knockdown viability, ATP luminescence, 48 h; series mostly up to 46.1 µM; activity, negative = toxicity: at the top concentration
# Text: Unbiased genomic sequencing for 22 glioma genomes found recurrent mutation of IDH1 on chromosome 2q33, a gene encoding the cytosolic isoform of IIDH1 associated with the tri-carboxylic acid cycle (TCA) that catalyzes the oxidative decarboxylation of isocitrate, yielding alpha-ketoglutarate and CO2 via NADP+ to NADPH conversion. Subsequent studies confirmed the recurrent IDH mutations in up to 70% of secondary gliomas and in 10% of AML cases. In addition, the somatic mutation of cancer-associated IDH1 is a point mutation resulting in various amino-acid substituents at Arginine132 (IDH1 R132), a key residue found in the enzyme's active site that when mutated, results in the loss-of-function in metabolizing isocitrate but confers a gain-of-function to produce the oncometabolite 2-hydroxyglutarate (2HG). This in effect defines IDH1 as an oncogene and provides an extraordinary opportunity to discover chemical probes against mutant IDH1 that may translate into much needed new therapies for glioma and AML patients.
# This assay aims to perform a synthetic-lethal screen for chemical probes specific for 2HG-producing tumor cells using matched paired cell lines (1) HT-1080-NT fibrosarcoma cell line that overproduces 2HG and (2) HT-1080-IDH1KD cell line which has IDH1 expression knocked-down. Desirable compounds are toxic to the NT fibrosarcoma cell line but not to the IDH1KD cell line. The data in this AID corresponds to the results of the qHTS against the HT-1080 IDH1KD cell line.
# [1] Dang L, Jin S, Su SM. IDH mutations in glioma and acute myeloid leukemia. Trends of Mol Med. 2010; 16(9): 387-97.
# [2] Dang L et al. Cancer-associated IDH1 mutations produce 2-hydroxyglutarate. Nature. 2010; 465(7300):966.
# Molecular Libraries Probe Production Centers Network [MLPCN]
# NIH Chemical Genomics Center [NCGC]
# Assay Submitter (PI): Lenny Dang Ph.D., Agios Pharmaceuticals
# Suspensions of trypsinized HT-1080-IDH1KD cells were dispensed into white, tissue culture-treated, solid 1536-well plates at 5uL/well (750 cells/well final concentration) in RPMI medium supplemented with 5% FBS. Plates were incubated at 37 degrees C for 2 hours, after which 23 nL of compounds or DMSO were delivered to each well using a pin tool. Plates were then incubated at 37 degrees C for an additional 48 hours. CellTiter-Glo viability reagent (Promega) was dispensed into wells (2.5uL/well) and incubated at room temperature for 10 minutes. The plates were measured on a PerkinElmer ViewLux plate reader for luminescent signal (clear filter, 1 sec exp.). DMSO-treated control wells and media-only (no cells) control wells were used to normalize %Activity of identified toxic compounds; DMSO-treated wells corresponded to 0%Activity (100% viability), while media-only controls were used to normalize 100%Activity (0% viability). To minimize variability between cell lines, both HT-1080-NT and HT-1080-IDH1KD lines were dispensed and treated with identical compound series in single batches.
# Concentration-response curves were fitted to the signals arising from the resulting luminescence. The concentration-effect curves were then classified based on curve quality (r2), response magnitude and degree of measured activity, and compounds were subsequently categorized based on their curve class.
# Potency is read from the fitted curve at half-maximal effect.
Compound,"activity, negative = toxicity",Potency
CCOc1ccc(OCc2ccc(C(=O)Nc3cccc(C)n3)o2)cc1,2.75% [at 9.24 µM],–
CCCCCCN1C[C@@H](O)[C@H](n2cc(COC(=O)c3ccccc3)nn2)C[C@@H]1c1ccc(Cl)cc1,-0.87%,–
C[C@@H]1CN([C@@H](C)CO)C(=O)c2c(c3ccccc3n2C)-c2ccccc2CO[C@H]1CN(C)C(=O)C1CC1,4.26%,–
N=C1C(c2nc3ccccc3[nH]2)=C(O)CN1NC(=O)c1c[nH]c2ccccc12,4.62%,–
COc1ccc(-c2c(C)cc3oc(=O)cc(-c4ccccc4)c3c2C)cc1OC,5.89%,–
COc1cc(C(=O)Nn2c(CC(C)C)nc3ccccc3c2=O)cc(OC)c1OC,-10.6%,–
COc1ccc([C@H]2C[C@@H](n3cc(COC(=O)c4ccccc4)nn3)[C@H](O)CN2C(=O)c2cccs2)cc1,-6.72%,–
CC1(C)CCSC(/C=C/c2ccccc2)=N1,–,25.9 µM (active)
C[C@@H]1CN([C@H](C)CO)C(=O)c2cc(Br)cnc2O[C@@H]1CN(C)Cc1cncnc1,-1.69%,–
CCCc1cc(=O)[nH]c(SCC(=O)c2c(N)n(CC(C)C)c(=O)n(C)c2=O)n1,–,3.26 µM (active)
Cn1nccc1C(=O)NC1CCCc2c1cnn2-c1ccc(F)cc1F (stereo not drawn),–,0.92 µM (active)
COc1cc(/C=C/C(=O)N2c3ccccc3Sc3ccc(C(F)(F)F)cc32)cc(OC)c1OC,4.35%,–
CC1C(=O)N(Cc2cn(Cc3ccco3)nn2)CCS(=O)(=O)N1Cc1ccc(-c2cccc(CO)c2)cc1 (stereo not drawn),-0.032%,–
CC(C)OC(=O)CC(=O)CC(O)c1cccc([N+](=O)[O-])c1 (stereo not drawn),-12.4%,–
CCOC(=O)/C(=C\c1ccc([N+](=O)[O-])cc1)C(=O)c1cc(C(C)=O)c(Nc2ccccc2)s1,17.6%,–
Cc1ccccc1S(=O)(=O)NC(=O)C1(C)CCN1C(=O)Cc1ccc(Cl)cc1Cl (stereo not drawn),26.8%,–
O=[N+]([O-])c1cccc(C=NN=Cc2ccccc2O)c1,7.79%,–
CN(C)CCN1CCN(c2cc(-c3cccc(Cl)c3)nc3ccnn23)CC1,-16.7%,–
CCOC(=O)[C@]12CCCC=C1N(CCC1=CCCCC1)C(=O)[C@H](CC(=O)N1CCSCC1)C2,-6.14%,–
CC(C)C[C@H](NC(=O)N1CC(=O)Nc2ccccc21)C(=O)N[C@H](Cc1ccccc1)C(=O)O,2.48%,–
CC(C)C1CC2=C(C(=O)OC(C)(C)O2)C(c2ccc(F)cc2)O1 (stereo not drawn),6.13%,–
CCOC(=O)NC(=O)/C(C#N)=C\c1ccccc1,1.01%,–
COCc1[nH]nc2c1C(C1C=CCCC1)C(C#N)=C(N)O2 (stereo not drawn),–,11.2 µM (active)
O=C(CN1CCCCC1)N1c2ccccc2Sc2ccc(C(F)(F)F)cc21,-9.16%,–

Compound,"activity, negative = toxicity",Potency
CCOC1=C2CN(S(=O)(=O)c3ccc(C)cc3)[C@H](c3cccs3)C[C@H]2[C@H]2C(=O)N(c3ccccc3)C(=O)[C@H]2C1,9.74%,–
Cc1cc(C)n2c(NCc3ccccc3)c(CC(C)C)nc2n1,5.86%,–
COC(=O)C(Cc1c[nH]c2ccccc12)NC(=O)CCNC(=O)c1ccco1 (stereo not drawn),1.68%,–
Nc1nc2cc(Cl)ccc2n1N,8.14%,–
COCc1cccc(-c2csc(C(O)c3ccc(F)cc3)n2)c1 (stereo not drawn),-25.4%,–
O=C1NC(Cc2ccccc2)c2nc3ccc(Br)cc3c(=O)n2-c2cc3ccccc3cc21 (stereo not drawn),-9.22%,–
CN(NC(=O)c1ccccc1F)c1nc(C(F)(F)F)nc2ccccc12,–,0.206 µM (active)
CCc1ccccc1NC(=O)[C@@H]1CCC(=O)N1C1OC(=O)c2c1ccc(OC)c2OC (stereo partly drawn),-3.7%,–
Cc1[nH]c2ccccc2c1C(=O)COC(=O)c1c(-c2ccccc2)noc1C,–,23.1 µM (active)
CCc1nc2c(OCc3ccccc3)cccn2c1N(C)C(=O)c1ccco1,6.84%,–
NS(=O)(=O)c1ccc(CNC(=O)c2cc(S(=O)(=O)N3CCOCC3)ccc2N2CCCC2)cc1,-0.265%,–
COc1cc2nc(N3CCCN(C)CC3)nc(NC(C)C)c2cc1OC,-17.8%,–
N#Cc1ccc(C(C(=O)NCc2ccccc2)n2c(=O)c(-c3ccco3)nc3ccccc32)cc1 (stereo not drawn),-2.37%,–
CCC(=O)N1CCN(c2ccccc2NC(=O)COc2cccc(C)c2C)CC1,-0.305%,–
Oc1ccc(/C=N/N(Cc2ccccc2)c2ccccc2)cc1,–,16.4 µM (active)
Cc1ccc(N(Cc2cc3ccccc3[nH]c2=O)C(=O)c2cccs2)cc1,0.252%,–
COC(=O)C[C@H]1C=C[C@@H](NS(=O)(=O)c2ccc(C)cc2)[C@@H](CO)O1,15.1%,–
N=c1c2c(-c3ccccc3)c(-c3ccccc3)n(Cc3ccccc3)c2ncn1CCCO,–,5.62 µM (active)
CCOc1cc(/C=N/n2cnnc2)c(Br)cc1O,-5.67%,–
CCN(CC)C(=O)C1=C(C)N(Cc2ccc(OC)cc2)C(=O)C(CC(=O)NCCCCc2ccccc2)C1 (stereo not drawn),-0.484%,–
O=C(COC(=O)Cc1ccc(Cl)cc1Cl)NCc1ccco1,-4.62%,–
Cc1ccc(C)c(OCC(=O)NNC(=O)C2CCC2)c1,7.65%,–
CN1CCN(C2Cc3ccc(Cl)cc3Sc3ccc(F)cc32)CC1 (stereo not drawn),–,13 µM (active)
C=CCSC1=C(C#N)C(c2cc(Br)c(O)c(OC)c2)CC(=O)N1 (stereo not drawn),-15.3%,–
